Experimental data: ChEMBL document CHEMBL1157539, “Thousands of chemical starting points for antimalarial lead identification” (Nature, 2010)

These compounds were tested on Plasmodium falciparum (assay: GSK_TCMDC: Inhibition of Plasmodium falciparum 3D7 in whole red blood cells, using parasite LDH activity as an index of growth. Test compounds present at 2uM).
Format: functional

In order of rising Inhibition:
1. COc1ccc(-c2cc3ncn(CC(=O)N4CCN(c5cccc(OC)c5)CC4)c(=O)c3s2)cc1  84%
2. Cc1c(NC(=O)COc2ccc(Cl)cc2C(=O)c2cc(F)cc(C(F)(F)F)c2)ccc2ncsc12  86%
3. COC(=O)C(NC(=O)NC1CCN(c2ccnc(Nc3ccc(F)cc3)n2)C1)c1ccccc1 (stereo not given)  87%
4. CCN(c1ccc(F)cc1)S(=O)(=O)c1cc(Br)cc2c1N(C(=O)C1CC1)CC2  88%
5. COc1ccc2ncc(F)c(CCN3CC(O)C(CNCc4ccc5oc(=O)ccc5c4)C3)c2n1.Cl (stereo not given)  89%
6. COc1c(C2CCN(CCCCNC(=O)c3ccc(-c4ccc(C#N)cc4)cc3)CC2)cc(Cl)c2c1CCCC2  93%
7. O=C(Cc1cccnc1)N(Cc1ccc(-c2ccc(CNCc3cccnc3)cn2)cc1)C1CCN(Cc2ccccc2)CC1.O=C(O)C(F)(F)F  93%
8. COc1ccc(C2=[N+]([O-])c3ccccc3C2=O)cc1  93%
9. O=C(/C=C/c1ccc(Cl)c(Cl)c1)NCCCCCN1CC[C@H](NC(=O)c2ccc3c(c2)OCO3)C1  94%
10. CCOc1ccc(NC(=O)c2cccc(CN3CCCN(Cc4cccc(O)c4)CC3)c2)cc1.O=C(O)C(F)(F)F  95%
11. COc1cc(N(C)Cc2cnc3nc(N)nc(N)c3n2)cc(OC)c1OC  95%
12. CCCCNc1nc(NCCCC)c2c(C)c(Cc3ccccc3)c(NCCCC)nc2n1.Cl  95%
13. CNC(=O)c1cnc(Nc2ccc(N3CCOCC3)cc2)nc1Nc1cccc(OC)c1.O=C(O)C(F)(F)F  96%
14. O=C(NCCc1ccccc1)N(Cc1ccccc1-c1ccc(CNC2CCCC2)cc1)C1CCN(Cc2ccccc2)CC1.O=C(O)C(F)(F)F  96%
15. c1ccc(-c2nc(NC3CCCCC3)cc(C3CC3)n2)nc1  97%
16. O=C(NCCN1CCOCC1)c1ccc(-c2ccc(CNCCCc3ccccc3)cc2)nc1.O=C(O)C(F)(F)F  97%
17. Nc1nc2ccc(S(=O)(=O)Nc3ccc(C(=O)N[C@@H](CCC(=O)O)C(=O)O)c(F)c3)cc2c(=O)[nH]1  97%
18. CCOc1cc(C(=O)Nc2ccc3nc(N4CCN(C)CC4)cc(C)c3c2)cc(OCC)c1OCC  97%
19. Cc1cccc(-n2c(Nc3ccc(C)c(Cl)c3)nc3ccc(S(=O)(=O)NC(C)C(C)C)cc32)c1 (stereo not given)  97%
20. CS(=O)(=O)N1CC2(CCN(CCC(NC(=S)Nc3ccccc3)c3ccc(Cl)c(Cl)c3)CC2)c2ccccc21 (stereo not given)  98%
21. O=C(Nc1ccc(Cl)c(Cl)c1)N1CCC(CNCc2cccc([N+](=O)[O-])c2)CC1.O=C(O)C(F)(F)F  98%
22. CN1C(C)(C)CC(NC(=O)c2ccc(-c3nc4cc(Cl)c(Cl)cc4[nH]3)cc2)CC1(C)C  98%
23. Cl.O=C(N[C@@H](Cc1ccccc1)[C@H](O)CNC1CCc2ccccc2C1)c1cc(C2CCCC2)cc(N2CCCC2=O)c1 (stereo not given in full)  99%
24. COc1ccccc1CCNc1nc(C)cc(N[C@@H](Cc2ccccc2)C(=O)NCc2cccc(F)c2)n1.O=C(O)C(F)(F)F  99%
25. COc1cc2nccc(Nc3cccc(Oc4ccccc4)c3)c2cc1OC.Cl  100%
26. Cc1cc(=NN=Cc2cccc(Cl)c2)c2ccc(F)cc2[nH]1  100%
27. Cc1cccc2nc(-c3cccc(-c4ccc(NC(=O)c5c[nH]cn5)cc4)c3)[nH]c12  100%
28. CCOC(=O)c1c(C)n(-c2ccccc2)c2ccc(O)cc12  100%
29. CC(C)c1sc(N2CCCCC2)nc1C(=O)Nc1ccc(F)cc1C(F)(F)F.O=C(O)C(F)(F)F  100%
30. Nc1ccc2[nH]cc(C3CCN(CCC4CCN(C(=O)/C=C/c5ccc(Cl)c(Cl)c5)CC4)CC3)c2n1  100%
31. CCCc1cc(OC)c(CC2c3cccc(O)c3CCN2C)cc1OC.Cl (stereo not given)  100%
32. CCCSc1nc2c(c(=O)n1Cc1ccco1)C1(CCCCC1)Cc1ccccc1-2  100%
33. N#Cc1ccc(OCCN(Cc2ccccc2C(F)(F)F)c2ccc(C#N)c(C(F)(F)F)c2)cc1  100%
34. CC(=NNC(S)=Nc1ccccc1Cl)c1ccccn1  100%
35. COc1cc(NC(=O)c2ccc(-c3ccccc3)cc2)ccc1OCCCN1CCC(c2ccccc2)CC1.Cl  100%
36. CC(=O)Nc1nc(C(=O)Nc2cccc(-c3ccc(-c4nc5cccc(C)c5[nH]4)cc3)c2)cs1  100%
37. O=C(NC(CCCN1CCC2(CC1)OCc1ccccc12)c1ccc(Cl)c(Cl)c1)c1cc(C(F)(F)F)cc(C(F)(F)F)c1 (stereo not given)  100%
38. CCC(C)NC(=O)Nc1ccc(-c2cccc(-c3nc4cccc(C)c4[nH]3)c2)cc1 (stereo not given)  100%
39. CCOc1cc(C(=O)Nc2cccnc2)ccc1-c1nc2cc(Cl)c(Cl)cc2[nH]1  100%
40. Cl.N=C(NCCc1ccc(Cl)cc1)c1ccc(Cl)c(Cl)c1  100%
